SMILES strings stand for the structures. Values joined by “and” are separate entries in the source; they are usually repeats but may differ in a detail not shown here. Equal entries are not always repeated. Inconclusive results are not listed. Values without a mark were called inactive. Active and inactive are the calls of the source. The call rests on the fitted dose curve; in most records, active means well fitted activation curve with a large enough effect; inconclusive means small, poorly fitted or top-dose-only effect; inactive means no such curve, though single readings can be large or run the other way.

Our source for the activation and Potency values is PubChem BioAssay (NCATS).
Potency means the concentration at half of the fitted maximal effect.

The target of this assay is Cellular tumor antigen p53 (Homo sapiens) (UniProt P04637). Description: Primary qHTS for small molecule compounds that upregulate eGFP-tagged delta133p53alpha (in N-terminal) cells. (AID 2060322). Further: nearly all actives have a fitted effect of over 75% in size.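 On activation: series mostly up to about 56 µM; 0% = DMSO vehicle and 100% = reference activator.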 Particulars: NCI-H358 eGFP-delta133p53alpha fluorescence, 24 h; activation: stronger effect = higher value. In a few lines: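 NCI-H358 cells pre-induced 24 h with 10 ng/ml doxycycline for eGFP-delta133p53alpha, plated dox-free and exposed 24 h at 37C to titrated compounds. Fixed, Hoechst-stained; gated GFP peak intensity by laser scanning cytometry, normalized to DMSO (0%) and 57.5 uM 5-azacytidine (100%).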
Cellular tumor antigen p53 (Homo sapiens), sequence (P04637 whole entry, looked up): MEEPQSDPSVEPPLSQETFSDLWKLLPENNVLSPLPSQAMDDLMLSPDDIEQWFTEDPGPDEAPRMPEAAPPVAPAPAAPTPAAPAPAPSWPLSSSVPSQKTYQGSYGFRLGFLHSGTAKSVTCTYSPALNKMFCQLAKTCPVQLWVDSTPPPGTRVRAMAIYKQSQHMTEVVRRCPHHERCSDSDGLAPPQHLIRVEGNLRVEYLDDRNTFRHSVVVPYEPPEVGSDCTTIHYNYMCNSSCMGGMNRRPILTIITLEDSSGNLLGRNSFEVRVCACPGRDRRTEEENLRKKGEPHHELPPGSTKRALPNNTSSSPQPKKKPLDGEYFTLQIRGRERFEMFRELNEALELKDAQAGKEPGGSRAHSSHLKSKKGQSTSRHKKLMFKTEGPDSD
With `CCN(CC)CCOC(=O)C(O)(c1ccccc1)c1ccccc1`, the activation is 20.9%.

Take `C[C@]12CC[C@H]3[C@@H](CCC4=CC(=O)CC[C@@H]43)[C@@H]1CC[C@@H]2O`: the activation was -0.837%.

In the case of `CC(Cc1ccccc1)N(C)Cc1ccco1` (stereo not given), the activation was -11.7%.

With `CC(C)(C)NCC(O)c1cc(Cl)c(N)c(Cl)c1` (stereo not given), the activation is -6.21%.

For the molecule `CC(C)N[C@@H]1CCn2c(=O)[nH]c3cccc(c32)[C@@H]1O`, the activation was 13.7%.

In the case of `OCCOc1ccccc1`, the activation was -20.9%.

As to `ClCCCN1CCN(c2cccc(Cl)c2)CC1`, the activation was -2.82%.

As for `CC(C)(C)[C@]1(O)C[C@@H]2OC(=O)C[C@@]23C(=O)O[C@@H]2OC(=O)[C@H](O)C213` (stereo not given in full), the activation was 7.05%.

Regarding `CC(C)[N+](C)(CCC(C(N)=O)(c1ccccc1)c1ccccc1)C(C)C`, the activation is 27.7%.

In the case of `CC1OC(C)OC(C)O1` (stereo not given), the activation is 6.21%.

Consider `CCN1CCCC1CNC(=O)C(O)(c1ccccc1)c1ccccc1` (stereo not given), for which the activation is -15.1%.

In the case of `C=CCOC(Cn1ccnc1)c1ccc(Cl)cc1Cl` (stereo not given), the activation was 6.69%.

In the case of `CS(=O)(=O)c1ccc(C(=O)C2C(=O)CCCC2=O)c([N+](=O)[O-])c1`, the activation is -5.86%.

Consider `CCCCCCCCCCCC[N+](C)(C)CCOc1ccccc1`, for which the Potency is 21.9 µM (active).

With `COP(=O)(OC)C(O)C(Cl)(Cl)Cl` (stereo not given), the activation was -2.51%.

Consider `COc1ccc(C(c2ccc(OC)cc2)C(Cl)(Cl)Cl)cc1`, for which the activation is -10.7%.

For the molecule `CCS(=O)(=O)C(C)(C)S(=O)(=O)CC`, the activation is -5.86%.

As to `CC(C(O)c1ccccc1)N(C)C/C=C/c1ccccc1` (stereo not given), the activation is -4.18%.

Consider `C[C@@H]1[C@@H](CC(C[C@H]2O[C@@H]3O[C@]4(C)CC[C@@H]5[C@H](C)CC[C@@H]([C@H]2C)[C@@]35OO4)C[S+](=O)([O-])c2ccc(COC(=O)N(C)C)cc2)O[C@@H]2O[C@]3(C)CC[C@H]4[C@H](C)CC[C@@H]1[C@@]24OO3` (stereo not given in full), for which the activation was 8.23%.

With `CN1CCN(C(=O)O[C@H]2c3nccnc3C(=O)N2c2ccc(Cl)cn2)CC1`, the activation was 11.9% and -19.6%.

As for `CCOC(=O)C1(c2ccccc2)CCN(CCC(C#N)(c2ccccc2)c2ccccc2)CC1`, the activation was -1.69%.

Regarding `CCN(CC)CCOC(=O)C(C)(c1ccccc1)c1ccccc1`, the activation was -8.47%.

`CN1CCC(N(Cc2ccccc2)c2ccccc2)CC1`: the activation is 10.7%.

On to `COc1cc(CC(C)N)c(OC)cc1Br` (stereo not given), for which the activation is 43.5%.

As to `C[C@]12CC[C@H]3[C@@H](CCC4=CC(=O)CC[C@@]43C)[C@@H]1CC[C@@H]2C(=O)O`, the activation was 1.69%.

`NP(N)(=O)NC(=O)c1ccc(F)cc1`: the activation is -15.1%.

As to `Fc1cc(Br)ccc1CBr`, the activation was -29.9%.

With `CC1N=C(N)OC1c1ccccc1` (stereo not given), the activation is -17.5%.

With `C[C@]12CCC(=O)C=C1CC[C@@H]1[C@H]3CC[C@](C)(O)[C@@]3(C)CC[C@@H]12`, the Potency was 50.9 µM (active).

Turning to `COc1ccc2c3c1O[C@H]1[C@H](O)CC[C@H]4[C@@H](C2)N(C)CC[C@@]341`, the activation is 16.4%.

In the case of `COc1ccc(CN2CCNCC2)c(OC)c1OC`, the activation is -13%.

Turning to `C[C@H]1C(=O)O[C@@H]2CCN3CC=C(COC(=O)[C@](C)(O)[C@]1(C)O)[C@H]23`, the activation was -36.8%.

As for `COc1cc(CCN)cc(OC)c1OC`, the activation is -6.21%.

Turning to `CC(C)NCC(O)c1ccc(N)c(C#N)c1` (stereo not given), the activation was 1.69%.

`OCCCBr`: the activation is -36.8%.

Consider `COc1ccc2c(c1)CN(C)CC2c1ccc(Cl)c(Cl)c1` (stereo not given), for which the activation was 10.8%.

`O=[N+]([O-])c1cc([As](=O)(O)O)ccc1O`: the activation was 9.21%.

Consider `COP(=S)(OC)Oc1cc(Cl)c(Cl)cc1Cl`, for which the activation was -17.5%.

With `CC1(C)C(C=C(Cl)Cl)C1C(=O)OC(C#N)c1cccc(Oc2ccccc2)c1` (stereo not given), the activation is -23.2%.

On to `ClCCN1CCCC1`, for which the activation is 4.18%.
